Compound activity (PubChem)
Compounds with a hit are over-represented: about 3.8% of the library has one in this group of screens.
rRNA inh HTS: reduced GFP signal of wild-type E. coli, primary screen, bacterial rRNA inhibitor project, GFP/RFP fluorescence, OD600, single point; 350,000 compounds, 1.6% hits; GFP signal change (wild-type ribosome), % (test concentration not listed); AID 720706, 2013; E. coli WT GFP vs humanized-ribosome RFP mutants, 24 h; hits give low values; DMSO median 0, no signal -100;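 active = significant combined selectivity score with lowered wild-type GFP, culture density cut under 30%, mutant RFP and density less affected; inactive = any of these conditions unmet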
ADAM17 inh: ADAM17 inhibitors, primary screen, biochemical, QFRET. recombinant ADAM17, EDANS/DABCYL FRET peptide cleavage. inhibition, % at 6.95 µM. 370,000 compounds, 0.83% hits. Disintegrin and metalloproteinase domain-containing protein 17 (Homo sapiens), P78536;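 active = inhibition above the mean of compounds lying between control limits plus 3 SD, set per campaign, cut at about 8.5% in these data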;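 note: 0% = DMSO-only wells as the low control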
proKLK7 act: proKLK7 zymogen activators, primary screen, biochemical, fluorescence intensity; Kallikrein-7 (Homo sapiens), P49862; purified proKLK7, EDANS-DABCYL substrate fluorescence; 100% is mature enzyme control, 0% vehicle; activation, % at 7 µM; 370,000 compounds, 0.9% hits; AID 652039, 2013;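 active = activation above the mean of all tested compounds plus 3 SD, computed per campaign excluding outliers beyond control limits, cut at about 13% in these data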
ADAM10 inh: human ADAM10 inhibitors, primary screen, biochemical, QFRET, HTS; Disintegrin and metalloproteinase domain-containing protein 10 (Homo sapiens), O14672; recombinant ADAM10, EDANS/DABCYL FRET peptide cleavage, 3 h; inhibition, % at 7 µM; 370,000 compounds, 0.62% hits; AID 720582, 2013;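 active = inhibition above a per-campaign cutoff equal to the mean of compounds falling between control-based bounds plus 3 SD, cut at about 20% in these data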;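 note: 0% = DMSO wells while the 100% control is not disclosed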
Target sequence (O14672 214-748 limits assumed): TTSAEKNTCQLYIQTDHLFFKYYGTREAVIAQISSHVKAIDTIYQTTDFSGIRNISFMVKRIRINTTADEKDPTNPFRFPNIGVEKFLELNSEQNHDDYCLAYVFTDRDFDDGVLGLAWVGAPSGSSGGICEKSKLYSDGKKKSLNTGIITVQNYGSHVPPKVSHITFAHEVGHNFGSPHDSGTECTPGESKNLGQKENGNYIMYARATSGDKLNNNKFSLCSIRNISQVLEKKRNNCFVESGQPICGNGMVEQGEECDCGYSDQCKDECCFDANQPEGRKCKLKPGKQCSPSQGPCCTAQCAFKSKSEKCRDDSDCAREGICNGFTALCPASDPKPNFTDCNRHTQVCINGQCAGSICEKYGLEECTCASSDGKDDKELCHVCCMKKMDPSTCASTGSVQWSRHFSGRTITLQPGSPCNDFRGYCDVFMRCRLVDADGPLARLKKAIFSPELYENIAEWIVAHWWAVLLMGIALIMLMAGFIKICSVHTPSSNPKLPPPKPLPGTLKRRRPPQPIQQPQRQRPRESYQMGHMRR
FGF22 binding: binders of human FGF22 protein, primary screen, FGF22 synaptogenesis inhibitor project, biophysical, thermal shift, single point. Fibroblast growth factor 22 (Homo sapiens), Q9HCT0. recombinant FGF22 thermal shift, SYPRO orange fluorescence; percent of sucrose octasulfate shift, DMSO zero. activity (Tm shift, normalised), % at 9.99 µM. 340,000 compounds, 1.5% hits. AID 651658, 2012;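 active = mean Tm shift, scaled 0 neutral to 100 positive control, at about 1.3% or above, every replicate too, limit read from the data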
* hit, by the source's call; i = inactive; · = not tested or not shown.

SMILES	rRNA inh HTS	ADAM17 inh	proKLK7 act	ADAM10 inh	FGF22 binding
CC(=O)Nc1ccc(-c2ccnc3c2CC(C)(C(=O)Nc2ccccc2)O3)cc1 (centres undefined)	2	-1	0	-6	1
COc1cc(OC)c2c(c1)OC(=O)CC2c1ccc2c(c1)OCO2 (centres undefined)	-28*	-16	1	-50	0
Cc1cccc(OCC(=O)N/N=C2/SCC(=O)N2Cc2ccco2)c1	0	-2	-1	2	43*
CC(C)C#Cc1ccc2c(c1)O[C@@H](CN(C)C(=O)c1ccccn1)[C@@H](C)CN([C@@H](C)CO)S2(=O)=O	-1	·	·	·	0
CNC[C@@H]1Oc2ncc(C#CC3(O)CCCC3)cc2C(=O)N([C@@H](C)CO)C[C@H]1C	4	·	·	·	0
O=C(NCCc1ccccc1)Nc1ccc(Cl)cc1	·	-1	0	-6	·
CCC(=O)N1[C@H](CO)[C@H](c2ccc(-c3ccccc3OC)cc2)C12CN(C(C)=O)C2	2	·	·	·	0
CC(=O)N(c1ccc2oc(=O)sc2c1)S(=O)(=O)c1cccs1	·	2	-1	14	·
Cc1noc2ncnc(Oc3ccc(Cl)cc3Cl)c12	7	-2	0	-4	44*
CCCCn1c(N)c(N(CC)C(=O)c2cc(Br)ccc2Cl)c(=O)[nH]c1=O	15	-3	-1	-3	44*
COc1c2ccoc2nc2c(OC)cccc12	-22*	-125	3	-468	0
C[C@@H]1CCCCO[C@@H](CN(C)S(=O)(=O)c2ccccc2)[C@H](C)CN([C@@H](C)CO)C(=O)c2cc(NC(=O)Nc3ccccc3)ccc2O1	-3	·	·	·	2.0*
Clc1ccc(Cn2cnc3ccccc32)cc1	-42	-3	0	5	43*
FC(F)Oc1ccc(-n2cc(-c3ccc(Cl)cc3)[n+]3c2CCCCC3)cc1	-47*	-3	0	-4	0
Clc1ccc(-c2noc(CN(Cc3ccccn3)CC3CCCO3)n2)cc1 (centres undefined)	-35	-1	-1	-3	43*
CCCc1cc(NCc2ccccn2)n2c(nc3ccccc32)c1C#N	17	-78	-6	-267	0
COc1ccc(N(CC(=O)Nc2cc(Cl)ccc2C)S(=O)(=O)c2c(C)noc2C)cc1	-29*	-4	0	-1	0
Cc1onc(C(=O)NN)c1C(=O)Nc1ncc(C(F)(F)F)cc1Cl	16	1	0	4	43*
COC(=O)[C@@]1(Cc2ccccc2)[C@H]2C(=O)N(C)C(=O)[C@H]2[C@H]2CN=C(SCc3ccccc3)N21	-16*	-1	0	-5	0
CN(C)CC(=O)N1CC2(C1)[C@H](c1ccccc1)[C@H](CO)N2C(=O)C1CCC1	0	·	·	·	·
C[C@@H]1CC=CC[C@@H](c2ccccc2)NC(=O)[C@H](Cc2ccccc2)N(C)C(=O)c2ccccc2O1 (mixture of isomers)	-5	·	·	·	·
Cc1ccc(/C=N/NC(=O)c2cccc(S(=O)(=O)Nc3cccc(Cl)c3)c2)o1	-21*	-8	0	-16	0
CCc1nc2ccc(C(=O)Nc3cccc(NS(C)(=O)=O)c3)cn2c1N(C)CCCc1ccccc1	-7	3	0	3	0
O=C(CC1CC1)Nc1ccc2c(c1)[C@@H]1C[C@H](CC(=O)N3CCOCC3)O[C@@H](CO)[C@@H]1O2	2	·	·	·	0
CC1Oc2ccccc2N(CC(=O)NCc2ccc3c(c2)OCO3)C1=O (centres undefined)	9	-1	0	-2	43*
SMILES	rRNA inh HTS	ADAM17 inh	proKLK7 act	ADAM10 inh	FGF22 binding
CCC/C(=C1/c2ccccc2C(=O)N1c1ccccc1)c1ccc(C=O)o1	-24*	-4	2	-21	0
ClC1(Cl)CC1CSc1nnc(-c2ccncc2)o1 (centres undefined)	-19*	-2	0	0	0
O=C(c1ccc(F)cc1F)N1CCCC(c2nc(-c3ccc(F)cc3)no2)C1 (centres undefined)	-21*	5	1	3	0
COc1cccc(CN2c3ccc(Br)cc3C(=O)CS2(=O)=O)c1	-37*	2	0	5	0
Cc1cc(=O)oc2cc(OC(=O)c3cncc(Br)c3)ccc12	11	i	6	i	44*
CC1CCC(C(C)C)C(OCC(O)CN2CCOCC2)C1 (centres undefined)	-12	-3	-1	-7	0
CO/N=C/C(=N\Nc1ccc(OC)cc1)C(=O)c1ccc(F)cc1	0	0	0	-3	1
CCCC#Cc1ccc2c(c1)O[C@H](CN(C)Cc1cccnc1)[C@H](C)CN([C@@H](C)CO)S2(=O)=O	-22	·	·	·	0
Clc1ccc(-c2c[nH]c3ccccc23)nn1	7	2	0	5	43*
COc1ccc(Nc2nc(Cl)nc(Nc3ccc(OC)cc3)n2)cc1	7	2	0	1	43*
O=c1nc(N/N=C/c2ccccn2)cn[nH]1	-27	3	0	12	44*
CO/N=C/C(C#N)=C/c1cc(C(=O)c2ccc(F)cc2)cn1C	12	-1	0	2	43*
COc1cc(-c2[nH]ncc2CN2CCCC2c2nonc2C)cc(OC)c1OC (centres undefined)	7	0	0	-7	0
COc1cccc(/C(C)=N/NS(=O)(=O)c2ccc(Cl)cc2)c1	-3	-5	0	-5	1
CC(C)N(Cc1nc(-c2ccccc2)no1)C(=O)C(Cl)(Cl)Cl	-36	-2	0	1	43*
CCNC(=O)N1CCN(c2ccc(N3CCN(Cc4ccccc4)[C@H](C)C3)c(C)c2)[C@@H](C)C1	-18	-5	1	-13	40*
CCCN1CNC(=S)N(c2ccc(C)cc2C)C1	7	-2	0	5	0
COc1cc2c(cc1OC)CN(CC(=O)Nc1ccccc1C#N)CC2	·	-37	0	-141	·
COc1ccc([C@@H]2CC=CC[C@H](C)Oc3ccccc3C(=O)N(C)[C@@H](C)C(=O)N2)c(OC)c1 (mixture of isomers)	-3	·	·	·	·
Cn1c(CSCc2ccc(F)cc2)n[nH]c1=S	7	1	0	1	0
